Ba/F3 V617F tox – reduce viability of Ba/F3 cells dependent on JAK2V617F; 1.1% of 220,000 active; Ba/F3 EpoR-JAK2V617F viability, ATP luminescence; AID 1446; inhibition, % at 5.6 µM;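 active = inhibition above the campaign mean plus 3 SD over all tested compounds, cut at about 24% in these data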;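 also: cytokine-independent growth of Ba/F3 cells driven by EpoR plus mutant JAK2; 0% = DMSO-treated cells and 100% = JAK inhibitor I control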
BaF3 tox – counter-screen for JAK2V617F inhibitors: parental Ba/F3 viability inhibitors; CellTiter-Glo ATP luminescence; inhibition, % at 5.6 µM; 1.1% of 220,000 active;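 active = inhibition above a per-campaign cutoff, the mean inhibition of all tested compounds plus 3 SD, cut at about 27% in these data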;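 also: 0% = DMSO wells and 100% = JAK Inhibitor I control wells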
IEC-6 tox – counter-screen for KLF5 inhibitors: cytotoxicity in IEC-6 cells | inhibition, % at 5 µM | IEC-6 cytotoxicity, luminescence viability | 0.78% of 290,000 active;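 also: 0% = plate median of test compound wells and 100% = cytotoxic reference compound wells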
APP 5UTR inh – APP translation inhibition. 0.82% of 190,000 active. inhibition, % at 2 µM. SH-SY5Y APP 5'UTR-luciferase reporter, luminescence. AID 1285;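 active = inhibition above a set limit, derived from the sample mean plus 3 SD, cut at about 45% in these data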
KLF5 inh – suppresses KLF5 promoter-driven expression; DLD-1 KLF5 promoter-luciferase reporter, luminescence; inhibition, % at 5 µM; 0.23% of 290,000 active; AID 1700;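 active = inhibition above a per-plate limit of that plate's mean compound inhibition plus 3 SD, cut at about 60% in these data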;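 also: 0% = DMSO wells and 100% = LY294002 at 200 µM; higher means less KLF5 promoter-driven luciferase light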
aSyn UTR inh – MLPCN primary screen, SNCA 5' untranslated region; alpha-synuclein 5'UTR reporter, inhibitor activity; inhibition, % (tested at 7.5 µM); 0.82% of 300,000 active; AID 1813; in the data active = inhibition above about 60%;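 also: H4 neuroglioblastoma cells stably carrying SNCA 5'UTR luciferase fusion; 0% = DMSO wells and 100% = positive control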
IEC-6 tox confirm – IEC-6 cytotoxicity, confirmation assay. shares compounds with IEC-6 tox. AID 1907. inhibition, % at 5 µM. IEC-6 rat intestinal epithelial viability, luminescence. 63% of 1,900 active;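 also: 0% = vehicle and 100% = reference cytotoxic drug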
* hit, by the source's call; · = not tested or not shown. Only some compounds are listed: those with a hit (about 2.2% of all), similar ones and a draw of the others. Rule as the data show it, unless noted: active = inhibition above about 22%; inactive = the rest.

SMILES | Ba/F3 V617F tox | BaF3 tox | IEC-6 tox | APP 5UTR inh | KLF5 inh | aSyn UTR inh | IEC-6 tox confirm
O=C(c1ccccc1)c1ccc(Cn2cc(CCCO)nn2)cc1 | · | · | 7 | · | -13 | 14 | ·
CC(OC(=O)/C=C/c1ccccc1)C(=O)N1CCc2ccccc21 (configuration not stated) | · | · | · | · | · | -15 | ·
CCN1/C(=C/c2ccc3ccccc3[n+]2CCCS(=O)(=O)[O-])C=Cc2cc(C)ccc21 | · | · | 6 | · | -9 | 35 | ·
CCOC(=O)Cc1nnc(NC(=O)CCc2ccccc2)s1 | · | · | -10 | · | -45 | -11 | ·
O=C(CCN1C(=O)/C(=C/c2ccc3c(c2)OCO3)SC1=S)Nc1ccc(C(=O)O)cc1 | · | · | -5 | · | -5 | -7 | ·
O=C(NCc1ccc(Cl)cc1)c1cccnc1 | 6 | 5 | 3 | 11 | -31 | 0 | ·
CN1/C(=C\C(=O)CSc2cccc[n+]2[O-])C(C)(C)c2ccccc21 | 8 | 23 | 104* | -9 | -21 | 13 | -7
N#C/C(=C(/O)c1ccc(Br)s1)c1nc2ccccc2[nH]1 | · | · | 34* | · | 8 | -53 | 46*
CCOC(=O)C1CCCN(C(=O)c2ccc(-c3ccc([N+](=O)[O-])cc3)o2)C1 (configuration not stated) | · | · | · | · | · | -19 | ·
Cc1cccc(NNC(=O)C(=O)NNc2cccc(C)c2)c1 | -1 | -1 | 34* | · | 34 | -7 | -14
COc1cccc(N=Nc2ccc3cccnc3c2O)c1 | · | · | 30* | · | 61 | 16 | 56*
COc1cccc(Nc2nc(N)nc(-c3oc4ccccc4c3C)n2)c1 | 12 | 14 | 25* | 76* | -42 | -25 | 35*
CC(=O)c1cccc(NC(=S)Nc2cccc3ccccc23)c1 | · | · | 28* | · | -38 | -80 | -1
O=C(NCCc1ccccc1Cl)C1CCC(=O)N(CC2CCCCC2)C1 (configuration not stated) | · | · | 5 | · | -5 | 4 | ·
O=C(N/N=C/c1c(-c2ccccc2)[nH]c2ccccc12)c1cccnc1 | 64* | 55* | 58* | -32 | 13 | -34 | 23*
COc1ccc(CNC(=O)CSc2nnnn2-c2ccccc2)cc1 | -1 | 10 | -4 | -11 | -27 | 13 | ·
CCc1cc(C(=O)NC2CCCc3c2cnn3-c2cccc(C)c2C)n(C)n1 (configuration not stated) | · | · | 31* | · | 1 | 42 | 25*
COc1ccc(C(=O)NCC(=O)N2CCN(c3ccc(F)cc3)CC2)cc1 | · | · | -4 | · | -45 | 2 | ·
CCOC(=O)C1=C(C)N(CCCC(=O)O)C(=O)NC1c1cc2ccccc2c2ccccc12 (configuration not stated) | · | · | · | · | · | 2 | ·
CCOC(=O)c1ccccc1NC(=O)Cn1c(-c2nonc2N)nc2ccccc21 | 79* | 75* | 77* | 94* | 45 | 73* | 52*
O=C(Nc1nc(-c2ccccn2)cs1)Nc1ccc(F)cc1F | · | · | 50* | · | -3 | 39 | 47*
CN(CCO)c1ccc(-c2n[nH]c(=O)c3ccccc23)cc1[N+](=O)[O-] | · | · | 10 | · | -54 | 11 | ·
CC(=O)NCCC(=O)Nc1cc(S(=O)(=O)N2CCCCC2)ccc1Oc1ccccc1 | · | · | 4 | · | 0 | -13 | ·
COc1ccc(OCC(O)CN2CCC(CN3C(=O)c4cccc5cccc(c45)C3=O)CC2)cc1 (configuration not stated) | · | · | · | · | · | 3 | ·
COc1ccccc1C(=O)NC(=O)CSc1nncn1C(C)C | · | · | · | · | · | -5 | ·
SMILES | Ba/F3 V617F tox | BaF3 tox | IEC-6 tox | APP 5UTR inh | KLF5 inh | aSyn UTR inh | IEC-6 tox confirm
Cc1nc(C)c(-c2csc(Nc3ccc(N)cc3)n2)s1 | · | · | 4 | · | 4 | -42 | ·
COc1cccc(C2(O)CCN(C(=O)C(C)C)CC2)c1 | -3 | 5 | 10 | · | 5 | 3 | ·
COc1cccc(C2=CC(c3ccccc3)n3nnnc3N2)c1 (configuration not stated) | 3 | 0 | 28* | 2 | 21 | -28 | 32*
CCOC(=O)c1sc(NC(=O)CCc2ccccc2)nc1C | · | · | 54* | · | 46 | -146 | 22*
O=C(O)c1nn(CCOc2c(Cl)cccc2Cl)c(=O)c2ccccc12 | · | · | 40* | · | 29 | -5 | 18
COc1ccc(-c2cc(C(=O)N3CCN(c4ccccc4)CC3)c3ccccc3n2)cc1 | 2 | 10 | 28* | 75* | -5 | -35 | 6
COc1ccc(C2=NOC(C(=O)NCc3cccs3)C2)cc1OC (configuration not stated) | 87* | 76* | 52* | · | 41 | 60 | 51*
